# Paper PMC4336329 (PLoS ONE, 2015)
# In all, about 310,000 compounds went through this assay and about 14,000 (4.5%) showed an effect of 50% or more. The effect is printed as a negative number. For the sample, strong results were picked, then their nearest neighbours and some compounds at random.
# Target: human ether-à-go-go-related gene (hERG) potassium channel (human, UniProt Q12809)
# Test: primary screen, population patch clamp on CHO cells stably expressing hERG; higher = less effect of the substance
# 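Further: peak tail current of the secondary pulse compared with the same well before compound.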
# Sequence of human ether-à-go-go-related gene (hERG) potassium channel (Q12809 whole entry, looked up): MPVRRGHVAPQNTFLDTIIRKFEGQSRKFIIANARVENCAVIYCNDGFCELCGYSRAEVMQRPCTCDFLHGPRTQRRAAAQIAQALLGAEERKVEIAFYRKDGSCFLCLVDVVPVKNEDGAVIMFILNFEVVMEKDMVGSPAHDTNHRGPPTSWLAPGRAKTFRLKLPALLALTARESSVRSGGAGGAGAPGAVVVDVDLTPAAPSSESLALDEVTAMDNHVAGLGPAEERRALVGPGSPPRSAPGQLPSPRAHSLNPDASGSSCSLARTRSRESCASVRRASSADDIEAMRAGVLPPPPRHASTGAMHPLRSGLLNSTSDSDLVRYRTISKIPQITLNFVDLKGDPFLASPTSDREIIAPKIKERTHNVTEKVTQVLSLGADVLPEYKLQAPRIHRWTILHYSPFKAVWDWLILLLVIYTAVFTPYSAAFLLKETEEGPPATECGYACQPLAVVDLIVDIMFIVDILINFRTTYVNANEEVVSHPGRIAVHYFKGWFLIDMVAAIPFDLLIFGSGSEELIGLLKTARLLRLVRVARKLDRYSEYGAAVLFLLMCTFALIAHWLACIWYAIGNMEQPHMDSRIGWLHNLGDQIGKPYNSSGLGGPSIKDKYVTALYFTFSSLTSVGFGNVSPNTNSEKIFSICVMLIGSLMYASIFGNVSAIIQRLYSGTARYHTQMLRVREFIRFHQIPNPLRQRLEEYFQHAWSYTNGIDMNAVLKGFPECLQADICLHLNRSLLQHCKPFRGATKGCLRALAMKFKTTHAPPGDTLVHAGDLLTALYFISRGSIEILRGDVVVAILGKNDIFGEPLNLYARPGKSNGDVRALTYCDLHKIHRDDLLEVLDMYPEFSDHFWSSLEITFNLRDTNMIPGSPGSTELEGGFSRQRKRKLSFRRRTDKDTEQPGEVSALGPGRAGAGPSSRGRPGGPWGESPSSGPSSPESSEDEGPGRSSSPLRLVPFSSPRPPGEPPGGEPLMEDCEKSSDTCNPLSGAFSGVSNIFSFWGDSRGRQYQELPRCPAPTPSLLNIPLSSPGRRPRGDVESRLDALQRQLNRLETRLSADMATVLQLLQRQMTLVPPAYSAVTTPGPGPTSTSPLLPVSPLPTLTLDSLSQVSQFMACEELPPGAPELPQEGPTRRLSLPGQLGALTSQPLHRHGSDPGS
row,Structure (SMILES),"hERG current change (%, negative = inhibition) at 10uM"
1,O=C(CN1CCOCC1)N1CCN(c2ccc([N+](=O)[O-])cc2)CC1,-71.6%
2,C/C(=N\NC(N)=S)C1(C)CCCCC1,9.27%
3,O=C(c1ccco1)N1CCN(C(=O)c2ccc(-c3cccc(C(F)(F)F)c3)o2)CC1,-79.9%
4,CCC1CCCCN1C(=O)Cn1c(=O)n(CCC(=O)NCc2ccco2)c(=O)c2sccc21 (stereo not shown),-6.12%
5,Cl.O=C(Cc1ccccc1)OCCN1CCOCC1,20.4%
6,O=C(Nc1cccc(-c2nnn(CC(=O)N3CCc4ccccc4C3)n2)c1)C1CCC1,2.59%
7,NS(=O)(=O)c1ccc(-c2cccc(/C=C3\SC(=O)NC3=O)c2)cc1,7.87%
8,CCCCN(CC)CCCNC(=O)c1cn(CC)c2ccc(S(=O)(=O)N3CCc4ccccc4C3)cc2c1=O,-74.9%
9,CCOC(=O)C(C(=O)OCC)N(C#N)c1nc(OC)nc(N(C)C)n1,-4.52%
10,O=C(CSc1cccc[n+]1[O-])Nc1cccc(S(=O)(=O)NC2=NCCCCC2)c1,54.8%
11,COc1ccc(-c2oc(/N=C/N3CCOCC3)c(C#N)c2-c2ccc(OC)cc2)cc1,13.9%
12,CC(NC(=O)C(=O)NCCN1CCN(C(=O)c2ccccc2Br)CC1)c1ccccc1 (stereo not shown),6.37%
13,CCN(CC)S(=O)(=O)c1cccc(-c2nnc(SCC(=O)NC3CCCC3)n2N)c1,19%
14,Cc1cc(C(=O)N2CCCC(N3CCN(c4ccc(F)cc4)CC3)C2)c(C)o1 (stereo not shown),-59.1%
15,O=C(Nc1cc(S(=O)(=O)N2CCCCC2)ccc1Cl)C1=NN(c2ccccc2)C(=O)CC1,12.6%
16,CC(=O)N1CCN(c2ccc(Nc3nc(C)nc4c3oc3ccccc34)cc2)CC1.Cl,-51.3%
17,CCN(CC)CCCC(C)NC(=O)c1c(NC(=O)c2ccccc2)sc2c1CCCC2.O=C(O)C(=O)O (stereo not shown),-76.9%
18,c1ccc(Cn2c(-c3ccco3)nc3nc4ccccc4nc32)cc1,6.13%
19,COc1ccc(C2CC(c3ccc(Br)cc3)=NN2C(=O)CN2CCCC2)cc1 (stereo not shown),-68.1%
20,Cc1ccc(CNCc2ccc3c(c2)OCO3)cc1,-0.503%
21,N#Cc1c(C(F)(F)F)cc(-c2ccccc2)n(N)c1=O,13.9%
22,Brc1ccc(-c2nnc3sc(CN4CCN(c5ccccc5)CC4)cn23)cc1,-1.83%

row,Structure (SMILES),"hERG current change (%, negative = inhibition) at 10uM"
1,Cc1cc(NCC2CCCCC2)nc2ccccc12,-42.7%
2,CC(C)(C)c1ccc(C(=O)NCCC(=O)NCc2ccco2)cc1,-36.1%
3,CCCCCn1c(N2CCN(c3cccc(Cl)c3)CC2)nc2c1c(=O)[nH]c(=O)n2C,-29.2%
4,C=CCc1ccc(OCCCOc2ccc(C(=O)O)cc2)c(OC)c1,-1.14%
5,CN(CCCC(=O)NCc1ccc2c(c1)OCO2)S(=O)(=O)c1ccc([N+](=O)[O-])cc1,-68.1%
6,CC(C)(C)OC(=O)NNC(=O)NC12CC3CC(CC(C3)C1)C2,-4.97%
7,CCC1CCC(N2CCN(c3cccc(OC)c3)CC2)CC1 (stereo not shown),-33.7%
8,COc1ccc(CCNCc2cc3ccc(C)cc3[nH]c2=O)cc1OC,-73.6%
9,O=C(NC1CCN(Cc2ccccc2)CC1)c1ccc(Oc2cc(Cl)cc(Cl)c2)o1,-6.95%
10,Cc1nc2ncnn2c(C)c1CCC(=O)N1CCN(Cc2ccccc2)CC1,-7.67%
11,CN(C)CCCN(C(=O)c1sc2ccccc2c1Cl)c1nc2c(F)cccc2s1.Cl,-61.9%
12,Cc1ccccc1CN1[C@@H]2c3ccccc3C[C@@H]2OCCS1(=O)=O,-3.4%
13,Cc1cccc(C)c1NC(=O)CSc1nc(-c2ccco2)cc(C(F)(F)F)n1,4.77%
14,Cc1nn(-c2ccccc2)c(C)c1/C=C/C(=O)OCC(=O)Nc1ccc(S(N)(=O)=O)cc1,13.1%
15,O=c1c2ccccc2nc(Cc2cccc([N+](=O)[O-])c2)n1-c1ccc(O)cc1,-35.5%
16,CCOC(=O)N1CCC(Nc2c(-c3ccccc3)c(=O)c2=O)CC1,-23.2%
17,Cc1cc(S(=O)(=O)NCC(c2ccc(F)cc2)N2CCN(C)CC2)ccc1F (stereo not shown),-68.4%
18,CN(C)C(=O)Cn1c(SCC(=O)NC2CCCCC2)nc2ccccc21,7.7%
19,COc1ccc(CCn2c(=N)c(S(=O)(=O)c3ccc(C)cc3)cc3c(=O)n4ccccc4nc32)cc1,15.1%
20,Cc1ccc(S(=O)(=O)Nc2ccc3[nH]ccc3c2)cc1,-9.71%
21,CCC1CCCCN1CCCNC(=O)c1ccc(/C=C2/Sc3ccccc3NC2=O)cc1 (stereo not shown),-76.9%
22,CCOC(=O)c1cnc2c(ccc3ccccc32)c1NCCCN(C)C,-47%

row,Structure (SMILES),"hERG current change (%, negative = inhibition) at 10uM"
1,CCOC(=O)c1c(NC(=O)c2ccccc2C(=O)O)sc2c1CCC2,-1.15%
2,CS(=O)(=O)c1ccc(Oc2ccc(-c3nnco3)cc2)c([N+](=O)[O-])c1,-7.35%
3,COc1ccc(-n2cnc3c(sc4nc(N5CCOCC5)c5c(c43)CCCC5)c2=O)cc1,21.3%
4,O=C(CCC(=O)c1cccs1)Nc1ccccc1F,3.01%
5,Cc1oncc1C(=O)NC(C)C,-3.53%
6,CN1CCN(c2ccc(NC(=O)CSc3ccccc3)cc2F)CC1,-68.4%
7,COc1cccc(C(=O)C2CN(C)CC2c2ccc(Cl)cc2)c1 (stereo not shown),-66.4%
8,CCCCN(C)CCCNC(=O)c1cn(CC)c2ccc(S(=O)(=O)N3CCOCC3)cc2c1=O,10.3%
9,CCc1nnc(NC(=O)CSc2nnc(-c3ccc(S(=O)(=O)N4CCCC4)cc3)n2CC)s1,8.86%
10,O=c1c2ccccc2nc(-c2ccccc2)n1Cc1ccco1,-30.5%
11,Cc1ccc(C(=O)N/C(=C\c2ccc(-c3ccc(Br)cc3)o2)C(=O)NC2CCS(=O)(=O)C2)cc1 (stereo not shown),-5.68%
12,CC(=O)NCc1ccc(S(=O)(=O)NC(C)CCc2ccccc2)cc1 (stereo not shown),13.3%
13,Cc1ccc(CS(=O)Cc2ccc(C(=O)NC3CCCCCC3)o2)cc1 (stereo not shown),8.98%
14,O=C(NC1CCCc2ccccc21)C1CCN(S(=O)(=O)N2CCCCCC2)CC1 (stereo not shown),-12.8%
15,Cn1c(=O)c2c(SCC(=O)NCc3ccco3)nc(-c3ccccc3Cl)nc2n(C)c1=O,-1.4%
16,O=C(c1cc([N+](=O)[O-])ccc1N1CCOCC1)N1CCN(S(=O)(=O)c2cc(Cl)ccc2Cl)CC1,-32.3%
17,Cc1cc(Cl)ccc1OC(C)C(=O)NN1C(=O)c2ccccc2C1=O (stereo not shown),20.9%
18,CCOC(=O)[C@H]1[C@H]2COc3cc(OC)ccc3[C@@H]2N2C(=O)CN(Cc3ccc(OC)cc3)C(=O)[C@@]12C,-1.96%
19,Cc1ccccc1CC(=O)NCc1cccnc1,10.8%
20,CC(=O)N/C(=C\c1ccccc1)C(=O)OCC(=O)c1ccccc1,9.41%
21,CCN(CC)S(=O)(=O)c1ccc2oc(Nc3ccc(OC)cc3OC)nc2c1,9.24%
22,O=C(NCc1ccccc1)/C(=C/c1ccc([N+](=O)[O-])cc1)NC(=O)c1ccco1,-62.7%

row,Structure (SMILES),"hERG current change (%, negative = inhibition) at 10uM"
1,CCOC(=O)c1[nH]cnc1C(=O)Nc1ccc([N+](=O)[O-])cc1,4.57%
2,CCOC(=O)Nc1ccc2c(c1)N(C(=O)CN(C)C)c1ccccc1CC2.Cl,-7.94%
3,Cc1ccc(CNC(=O)c2nc3nc(C)cc(C)n3n2)cc1,14.4%
4,O=C(NCc1ccccc1)/C(=C\c1ccccc1)NC(=O)c1ccco1,-21.7%
5,CN1CCCN(S(=O)(=O)c2cccc(C#N)c2)CC1.Cl,6.61%
6,CCC(=O)Nc1cc(-c2nn(C)c(=O)c3ccccc23)ccc1OC,-11.4%
7,Cc1ccccc1C(=O)NCC(=O)NCC1(N2CCOCC2)CCCCC1,-25.7%
8,Nc1ccc(Cl)c(S(=O)(=O)Nc2ccc(Cl)cc2)c1,17.3%
9,O=C(COc1ccc2c3c(c(=O)oc2c1)CCC3)Nc1ccc(CCO)cc1,21.2%
10,CC1(c2ccccc2)NC(=O)N(CC(=O)Nc2ccccc2C(=O)N2CCCCC2)C1=O (stereo not shown),19.7%
11,CN(C)S(=O)(=O)Nc1cccc(-c2cn3c(n2)SCC3)c1,11.2%
12,O=C(COc1ccc(Cl)cc1)N(Cc1ccc(F)cc1)C1CCS(=O)(=O)C1 (stereo not shown),-63.3%
13,Cc1ccc(OCC(=O)N(Cc2ccc(C)o2)C2CCS(=O)(=O)C2)cc1 (stereo not shown),-52.3%
14,O=[N+]([O-])c1ccc(CNc2cccc(F)c2)s1,-32.3%
15,CCOC(=O)C(O)(c1ccc(NC(=O)c2ccc(Cl)c(Cl)c2)cc1)C(F)(F)F (stereo not shown),-4.61%
16,COc1cccc(C2C(C#N)=C(N)Oc3cc(C)[nH]c(=O)c32)c1OC (stereo not shown),-10.4%
17,COc1ccc(C(=O)Nc2ccc(N3CCN(C)CC3)cc2)cc1OC,-11.9%
18,CNc1nc(NCc2ccccc2)c2ccccc2n1.Cl,-68.1%
19,O=C(/C=C/c1ccccc1[N+](=O)[O-])N1CCOCC1,15.5%
